# Measurements as given in the supplement of paper PMC7724964.
# ± gives the standard deviation of the averaged measurements.
# T1: TSG101 1-145 UEV (domain begin residue: 1, domain end residue: 145), Q99816
# T1 chain: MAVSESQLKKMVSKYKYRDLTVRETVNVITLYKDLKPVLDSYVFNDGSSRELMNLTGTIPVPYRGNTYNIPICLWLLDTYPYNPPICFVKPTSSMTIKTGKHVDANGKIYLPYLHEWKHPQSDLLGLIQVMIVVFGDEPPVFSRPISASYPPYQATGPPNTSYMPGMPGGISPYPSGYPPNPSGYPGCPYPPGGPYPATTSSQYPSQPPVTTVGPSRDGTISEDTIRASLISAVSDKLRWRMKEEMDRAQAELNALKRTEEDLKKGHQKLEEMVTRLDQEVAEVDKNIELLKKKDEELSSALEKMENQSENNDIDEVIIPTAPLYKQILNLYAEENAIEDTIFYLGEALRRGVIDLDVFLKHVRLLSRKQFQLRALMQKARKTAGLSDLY
# T2: TRIM11 268-461 SPRY (domain begin residue: 268, domain end residue: 461), Q96F44
# T2 chain: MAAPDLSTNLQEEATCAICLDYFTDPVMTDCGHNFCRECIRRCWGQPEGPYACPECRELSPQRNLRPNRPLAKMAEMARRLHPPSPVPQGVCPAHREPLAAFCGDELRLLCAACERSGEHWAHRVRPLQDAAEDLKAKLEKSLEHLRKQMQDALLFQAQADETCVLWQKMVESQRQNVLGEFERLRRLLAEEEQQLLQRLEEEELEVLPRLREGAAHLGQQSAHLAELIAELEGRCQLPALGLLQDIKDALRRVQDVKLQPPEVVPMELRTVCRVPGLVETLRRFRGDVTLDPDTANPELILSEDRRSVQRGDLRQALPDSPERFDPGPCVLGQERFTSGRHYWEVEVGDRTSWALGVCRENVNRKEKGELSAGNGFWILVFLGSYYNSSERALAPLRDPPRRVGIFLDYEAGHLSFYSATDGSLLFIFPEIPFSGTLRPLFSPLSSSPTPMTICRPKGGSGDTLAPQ
# T3: TRIM39 319-514 SPRY (domain begin residue: 319, domain end residue: 514), Q9HCM9
# T3 chain: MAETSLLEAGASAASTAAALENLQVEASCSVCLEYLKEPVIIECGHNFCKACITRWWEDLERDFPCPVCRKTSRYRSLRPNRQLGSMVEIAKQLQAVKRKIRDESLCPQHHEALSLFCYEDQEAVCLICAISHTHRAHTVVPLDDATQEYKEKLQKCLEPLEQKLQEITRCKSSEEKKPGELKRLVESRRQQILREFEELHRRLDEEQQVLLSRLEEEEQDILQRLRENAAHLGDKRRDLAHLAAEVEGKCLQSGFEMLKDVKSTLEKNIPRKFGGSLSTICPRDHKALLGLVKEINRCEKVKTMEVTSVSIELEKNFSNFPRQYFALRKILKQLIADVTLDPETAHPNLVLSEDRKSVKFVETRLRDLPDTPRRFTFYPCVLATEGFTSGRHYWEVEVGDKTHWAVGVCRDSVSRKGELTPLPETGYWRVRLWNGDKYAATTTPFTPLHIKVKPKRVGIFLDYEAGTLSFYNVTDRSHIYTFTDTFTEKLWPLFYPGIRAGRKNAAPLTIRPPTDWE
# Assays:
# Assay in all cases: phage ELISA signal ratio (GST-PRM binding over GST background); higher = stronger binding of peptide-phage to the PRM
# [1] = target: UBR5 2391-2453 PABP (domain begin residue: 2391, domain end residue: 2453), O95071
# Outline: (§1)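 Human peptide recognition domains were expressed in 96-well plates as fusions to the C-terminus of glutathione S-transferase (GST) and selected against an M13 phage library displaying randomized hexadecapeptides, cysteine-free and glycine-flanked, on the gene-8 major coat protein. Five selection rounds were run, and approximately 48 individual clones from rounds 4 and 5 were tested by phage ELISA. Each value is the ELISA signal on the GST-domain fusion divided by the signal on GST alone. Positive clones were sequenced.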
# [2] = target: UBE2V2 1-145 UQ_con (domain begin residue: 1, domain end residue: 145), Q15819
# Outline: as §1
# [3] = target: T1, TSG101 1-145 UEV (domain begin residue: …
# Outline: as §1
# [4] = target: U2AF2 372-475 RRM_1 (domain begin residue: 372, domain end residue: 475), P26368
# Outline: as §1
# [5] = target: TRIM21 268-465 SPRY (domain begin residue: 268, domain end residue: 465), P19474
# Outline: as §1
# [6] = target: T2, TRIM11 268-461 SPRY (domain begin …
# Outline: as §1
# [7] = target: TRIM30 281-496 SPRY (domain begin residue: 281, domain end residue: 496)
# Outline: as §1
# [8] = target: TRIM25 439-630 SPRY (domain begin residue: 439, domain end residue: 630), Q14258
# Outline: as §1
# [9] = target: TRIM7 324-511 SPRY (domain begin residue: 324, domain end residue: 511), Q9C029
# Outline: as §1
# [10] = target: UBA52 1-76 Ubiquitin (domain begin residue: 1, domain end residue: 76), P62987
# Outline: as §1
# [11] = target: T3, TRIM39 319-514 SPRY (domain begin …
# Outline: as §1
# [12] = target: UBE2D2 1-147 UQ_con (domain begin residue: 1, domain end residue: 147), P62837
# Outline: as §1
# Chain of TRIM21 268-465 SPRY (domain begin residue: 268, domain end residue: 465), P19474 (P19474 whole entry): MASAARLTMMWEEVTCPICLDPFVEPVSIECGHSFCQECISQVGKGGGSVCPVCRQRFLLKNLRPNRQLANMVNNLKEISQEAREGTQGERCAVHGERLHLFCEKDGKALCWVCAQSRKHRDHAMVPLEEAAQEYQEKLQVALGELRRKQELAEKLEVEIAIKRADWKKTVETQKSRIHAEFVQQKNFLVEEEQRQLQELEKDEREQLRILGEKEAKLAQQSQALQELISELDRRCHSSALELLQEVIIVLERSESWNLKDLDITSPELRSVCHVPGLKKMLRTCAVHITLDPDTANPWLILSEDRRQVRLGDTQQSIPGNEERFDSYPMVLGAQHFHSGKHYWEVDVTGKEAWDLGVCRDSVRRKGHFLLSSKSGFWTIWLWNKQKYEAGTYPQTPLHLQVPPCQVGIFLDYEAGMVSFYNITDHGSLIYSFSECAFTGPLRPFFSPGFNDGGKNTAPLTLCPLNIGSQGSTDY
# Chain of U2AF2 372-475 RRM_1 (domain begin residue: 372, domain end residue: 475), P26368 (P26368 whole entry): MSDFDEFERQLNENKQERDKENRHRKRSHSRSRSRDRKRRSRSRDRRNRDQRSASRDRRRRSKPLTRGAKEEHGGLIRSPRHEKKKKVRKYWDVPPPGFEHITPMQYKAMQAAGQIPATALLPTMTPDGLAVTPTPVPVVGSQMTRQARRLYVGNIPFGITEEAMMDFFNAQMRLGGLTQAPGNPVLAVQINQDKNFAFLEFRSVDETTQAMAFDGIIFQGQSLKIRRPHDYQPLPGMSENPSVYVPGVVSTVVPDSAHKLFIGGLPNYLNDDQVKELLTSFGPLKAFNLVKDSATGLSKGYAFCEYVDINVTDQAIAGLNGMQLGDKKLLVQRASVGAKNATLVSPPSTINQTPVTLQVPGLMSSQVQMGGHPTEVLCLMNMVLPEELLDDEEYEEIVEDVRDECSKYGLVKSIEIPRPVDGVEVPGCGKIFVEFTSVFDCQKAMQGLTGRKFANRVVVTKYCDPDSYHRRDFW
# Chain of UBR5 2391-2453 PABP (domain begin residue: 2391, domain end residue: 2453), O95071 (O95071 whole entry, the tested form may be a part): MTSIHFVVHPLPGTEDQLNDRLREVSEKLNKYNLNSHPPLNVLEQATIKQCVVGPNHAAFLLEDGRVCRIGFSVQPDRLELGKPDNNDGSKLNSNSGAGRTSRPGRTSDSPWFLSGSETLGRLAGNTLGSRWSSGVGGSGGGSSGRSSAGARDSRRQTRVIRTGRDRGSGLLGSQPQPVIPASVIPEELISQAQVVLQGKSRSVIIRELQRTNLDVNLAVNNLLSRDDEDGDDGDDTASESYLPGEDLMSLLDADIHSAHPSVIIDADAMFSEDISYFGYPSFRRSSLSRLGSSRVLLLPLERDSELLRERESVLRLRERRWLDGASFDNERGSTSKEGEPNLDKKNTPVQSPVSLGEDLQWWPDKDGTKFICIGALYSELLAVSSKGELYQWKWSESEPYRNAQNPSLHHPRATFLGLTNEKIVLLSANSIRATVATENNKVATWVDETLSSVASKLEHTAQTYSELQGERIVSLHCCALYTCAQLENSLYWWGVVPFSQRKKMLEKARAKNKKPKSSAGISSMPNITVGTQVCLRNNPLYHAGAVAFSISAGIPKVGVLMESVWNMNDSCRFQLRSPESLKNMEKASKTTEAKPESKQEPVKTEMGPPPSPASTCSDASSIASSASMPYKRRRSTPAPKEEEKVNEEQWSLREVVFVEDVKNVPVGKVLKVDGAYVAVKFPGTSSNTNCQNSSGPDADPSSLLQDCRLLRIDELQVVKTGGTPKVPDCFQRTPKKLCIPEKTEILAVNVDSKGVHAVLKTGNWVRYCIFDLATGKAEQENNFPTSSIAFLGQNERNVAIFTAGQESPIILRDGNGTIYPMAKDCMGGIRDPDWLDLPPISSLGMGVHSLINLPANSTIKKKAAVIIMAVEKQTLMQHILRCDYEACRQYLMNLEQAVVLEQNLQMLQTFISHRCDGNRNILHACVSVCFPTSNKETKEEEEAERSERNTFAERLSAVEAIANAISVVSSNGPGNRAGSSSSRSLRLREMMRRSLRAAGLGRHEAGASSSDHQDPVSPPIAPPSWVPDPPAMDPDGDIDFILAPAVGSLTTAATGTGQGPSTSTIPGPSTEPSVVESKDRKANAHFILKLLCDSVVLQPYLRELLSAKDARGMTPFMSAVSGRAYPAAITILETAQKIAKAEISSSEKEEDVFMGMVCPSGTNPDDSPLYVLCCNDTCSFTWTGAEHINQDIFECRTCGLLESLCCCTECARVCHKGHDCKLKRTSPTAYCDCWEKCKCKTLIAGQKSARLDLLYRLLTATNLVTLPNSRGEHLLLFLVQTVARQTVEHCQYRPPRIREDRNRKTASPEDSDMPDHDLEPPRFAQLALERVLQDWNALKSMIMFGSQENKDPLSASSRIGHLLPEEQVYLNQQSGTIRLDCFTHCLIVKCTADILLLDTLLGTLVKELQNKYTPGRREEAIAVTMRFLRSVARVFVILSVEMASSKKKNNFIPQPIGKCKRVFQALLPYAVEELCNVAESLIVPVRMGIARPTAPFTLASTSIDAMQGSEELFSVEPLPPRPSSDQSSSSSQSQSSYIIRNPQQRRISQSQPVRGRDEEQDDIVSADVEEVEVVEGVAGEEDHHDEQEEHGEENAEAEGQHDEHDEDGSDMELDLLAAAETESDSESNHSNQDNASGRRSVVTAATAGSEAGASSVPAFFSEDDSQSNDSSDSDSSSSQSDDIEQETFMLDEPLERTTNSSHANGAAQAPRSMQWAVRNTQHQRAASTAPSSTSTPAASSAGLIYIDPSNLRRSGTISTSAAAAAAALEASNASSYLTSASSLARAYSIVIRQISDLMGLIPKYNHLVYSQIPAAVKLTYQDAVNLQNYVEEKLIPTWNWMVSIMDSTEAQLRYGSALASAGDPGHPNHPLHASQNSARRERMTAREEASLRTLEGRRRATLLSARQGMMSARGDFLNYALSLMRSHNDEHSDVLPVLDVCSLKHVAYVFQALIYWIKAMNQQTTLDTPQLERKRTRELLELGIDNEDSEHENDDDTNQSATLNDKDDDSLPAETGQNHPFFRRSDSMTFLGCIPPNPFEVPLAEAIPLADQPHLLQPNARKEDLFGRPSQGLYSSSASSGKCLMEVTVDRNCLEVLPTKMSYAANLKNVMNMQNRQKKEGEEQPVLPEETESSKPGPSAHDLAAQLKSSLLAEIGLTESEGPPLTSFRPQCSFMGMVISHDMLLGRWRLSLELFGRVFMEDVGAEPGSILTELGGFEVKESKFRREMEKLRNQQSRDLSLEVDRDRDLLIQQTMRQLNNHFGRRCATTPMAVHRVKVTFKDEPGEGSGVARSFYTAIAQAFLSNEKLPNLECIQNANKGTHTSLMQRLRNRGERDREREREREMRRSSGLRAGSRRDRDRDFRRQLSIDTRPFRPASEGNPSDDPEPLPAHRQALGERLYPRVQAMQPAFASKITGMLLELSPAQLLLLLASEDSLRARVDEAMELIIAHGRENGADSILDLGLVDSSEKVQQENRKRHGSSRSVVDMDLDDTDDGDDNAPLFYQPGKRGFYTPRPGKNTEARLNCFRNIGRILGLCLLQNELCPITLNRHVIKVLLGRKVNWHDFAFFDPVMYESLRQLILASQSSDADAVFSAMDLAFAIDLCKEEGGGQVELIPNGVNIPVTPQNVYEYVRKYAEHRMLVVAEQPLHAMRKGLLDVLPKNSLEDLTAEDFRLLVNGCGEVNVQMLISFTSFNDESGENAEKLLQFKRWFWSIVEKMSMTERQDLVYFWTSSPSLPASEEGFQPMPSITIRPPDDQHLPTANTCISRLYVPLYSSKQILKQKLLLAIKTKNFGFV
# Chain of TRIM25 439-630 SPRY (domain begin residue: 439, domain end residue: 630), Q14258 (Q14258 whole entry): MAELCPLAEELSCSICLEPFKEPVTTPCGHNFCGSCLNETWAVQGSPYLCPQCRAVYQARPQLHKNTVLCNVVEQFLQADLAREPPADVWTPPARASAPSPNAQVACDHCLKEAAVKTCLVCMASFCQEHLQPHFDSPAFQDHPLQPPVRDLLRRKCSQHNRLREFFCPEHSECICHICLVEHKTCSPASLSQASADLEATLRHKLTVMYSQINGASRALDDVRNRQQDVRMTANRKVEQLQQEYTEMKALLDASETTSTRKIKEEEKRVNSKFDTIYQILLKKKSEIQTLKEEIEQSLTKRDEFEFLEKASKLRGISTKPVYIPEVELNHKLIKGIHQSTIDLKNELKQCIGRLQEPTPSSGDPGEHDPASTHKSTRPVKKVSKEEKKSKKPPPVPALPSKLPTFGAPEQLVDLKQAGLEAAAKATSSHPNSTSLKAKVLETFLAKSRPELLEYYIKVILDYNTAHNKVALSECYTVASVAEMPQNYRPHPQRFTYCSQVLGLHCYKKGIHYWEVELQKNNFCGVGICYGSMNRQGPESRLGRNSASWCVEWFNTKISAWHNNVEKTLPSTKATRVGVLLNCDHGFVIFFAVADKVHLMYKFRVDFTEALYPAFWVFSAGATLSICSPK
# Chain of UBE2V2 1-145 UQ_con (domain begin residue: 1, domain end residue: 145), Q15819 (Q15819 whole entry): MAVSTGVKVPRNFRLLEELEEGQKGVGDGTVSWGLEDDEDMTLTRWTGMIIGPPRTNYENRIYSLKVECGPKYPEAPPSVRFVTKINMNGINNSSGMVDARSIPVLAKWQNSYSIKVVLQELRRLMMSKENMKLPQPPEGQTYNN
# Chain of UBE2D2 1-147 UQ_con (domain begin residue: 1, domain end residue: 147), P62837 (P62837 whole entry): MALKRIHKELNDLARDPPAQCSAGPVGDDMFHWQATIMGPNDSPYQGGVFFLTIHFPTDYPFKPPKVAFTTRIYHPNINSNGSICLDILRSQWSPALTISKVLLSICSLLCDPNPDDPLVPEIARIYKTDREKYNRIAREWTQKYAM
binder,measurement,setting,value
VMTLSPHATPYYPQMQ,phage ELISA signal ratio,[1],5.69
QVGWWMELDHPFWWHQ,phage ELISA signal ratio,[2],8.59
EFLNVMAPSWVDITEW,phage ELISA signal ratio,[1],16.9
NFNYPEQMYSYNPHWI,phage ELISA signal ratio,[3],20.4 ± 0.54
FDRWESRRQSIGLELS,phage ELISA signal ratio,[4],8.37
GPLHPTAPVWENMLKY,phage ELISA signal ratio,[3],15.7
WEMTLMEEAWATKFEV,phage ELISA signal ratio,[5],29.9
QVFWYPQAEEWPWFLD,phage ELISA signal ratio,[6],34.5
HRFVYMEQLPSWLFAV,phage ELISA signal ratio,[6],23
MHDDLDWVHHMAVPQV,phage ELISA signal ratio,[5],27.1
TGVEMMSYKAKPFYPE,phage ELISA signal ratio,[1],7.69
WDWQTDYGYWEDFVPV,phage ELISA signal ratio,[7],4.08
FETPWQIEDVWGMAGF,phage ELISA signal ratio,[8],27.1
TDFTYAHAYNPHFIVS,phage ELISA signal ratio,[3],5.82
TELPFTYMTRIPSWVW,phage ELISA signal ratio,[6],30
LSVAAPMFVPNNAVVS,phage ELISA signal ratio,[1],5.76
LERKIAWAQQLWKYFV,phage ELISA signal ratio,[9],6.97
LSYESAPWWPHMPAEF,phage ELISA signal ratio,[1],13.2
FEHLEYSHPYLWEMYF,phage ELISA signal ratio,[2],5.45
MDWYDMYGTTWDMIPG,phage ELISA signal ratio,[8],10.7
EHMWDAQMWEWSWWDL,phage ELISA signal ratio,[10],15.1
WYEDGWWTPHRMEQTR,phage ELISA signal ratio,[6],30
EWQWHNSVDWVPHKAT,phage ELISA signal ratio,[1],12.4
VFEFMDRADWPDWVMM,phage ELISA signal ratio,[6],20.4
SQLSIMSLEAAPFTWE,phage ELISA signal ratio,[1],10.5
MNIDAREWSPASWEVH,phage ELISA signal ratio,[1],3.6
YQPNMASAPEWVWESH,phage ELISA signal ratio,[3],29.4
GWYEMEGWGMPKDIET,phage ELISA signal ratio,[11],3.7
TNSMPQWAQSQLAMYR,phage ELISA signal ratio,[2],21.3
YGMSIDASSFVPYEFW,phage ELISA signal ratio,[1],17.8
KVNTFHFMDPPDWLTH,phage ELISA signal ratio,[6],14.3
DVIPWDTWNFWREQDF,phage ELISA signal ratio,[7],9.37
DRNAEMAIRQYFMYHE,phage ELISA signal ratio,[2],8.43
WGHDWMMEWNTLQPMS,phage ELISA signal ratio,[12],4.08
FEDGWMYQDFLKAPET,phage ELISA signal ratio,[5],14.1
same,phage ELISA signal ratio,[8],9.36
YIDYTFFEDGYYRVIE,phage ELISA signal ratio,[2],5.72
EWGSGWLNFQAAEFIV,phage ELISA signal ratio,[1],8.2
EMWVFTPAEWFQIYLN,phage ELISA signal ratio,[10],16.2
WDDGFMEYGALPHEQM,phage ELISA signal ratio,[8],12.3
DLHYDWSLEYWTSLLQ,phage ELISA signal ratio,[10],17.2
SKELSVNAIPFDPHWY,phage ELISA signal ratio,[1],4.24
ELTTFHFYKEAPVWVI,phage ELISA signal ratio,[6],31.5
FPYNPHWDMLQQETTV,phage ELISA signal ratio,[3],3.09
TVFWDGMYDWPVEMDI,phage ELISA signal ratio,[8],21
YLWFSPAPSAPIWQWV,phage ELISA signal ratio,[3],5.56
VSDLWWNPTWSSQETI,phage ELISA signal ratio,[3],9.75
FDKWEQRRSVPMGQVQ,phage ELISA signal ratio,[4],3.6
VVGDGMAFERWFQDFE,phage ELISA signal ratio,[8],14.5
GLVYYDVPFDFGVIDW,phage ELISA signal ratio,[9],13.2
MPDGWWDQYSWEHIAE,phage ELISA signal ratio,[8],15.7
VGTFMFGEMPSWVVST,phage ELISA signal ratio,[6],19.6
FSRWEQRQMQSVGGAG,phage ELISA signal ratio,[4],6.45
TGNVFQFMDPPQWLTH,phage ELISA signal ratio,[6],29.9
MTVVEWWTDAQIAEWM,phage ELISA signal ratio,[10],12.5
MQEAPYNPAWMEVPEL,phage ELISA signal ratio,[3],27.7
MTMDFHPDWWDVADQW,phage ELISA signal ratio,[9],29.6
SLEWWNDISHPYWWHQ,phage ELISA signal ratio,[2],6.28
